SMILES strings stand for the structures. Among all 67,000 compounds or so, about 300 (0.45%) showed an effect of 50% or more. Only a selection was taken, and strong results are over-represented in it overall.

Sequence of Polyketide synthase Pks13 (Mycobacterium tuberculosis (strain ATCC 25618 / H37Rv)) (I6X8D2 whole entry): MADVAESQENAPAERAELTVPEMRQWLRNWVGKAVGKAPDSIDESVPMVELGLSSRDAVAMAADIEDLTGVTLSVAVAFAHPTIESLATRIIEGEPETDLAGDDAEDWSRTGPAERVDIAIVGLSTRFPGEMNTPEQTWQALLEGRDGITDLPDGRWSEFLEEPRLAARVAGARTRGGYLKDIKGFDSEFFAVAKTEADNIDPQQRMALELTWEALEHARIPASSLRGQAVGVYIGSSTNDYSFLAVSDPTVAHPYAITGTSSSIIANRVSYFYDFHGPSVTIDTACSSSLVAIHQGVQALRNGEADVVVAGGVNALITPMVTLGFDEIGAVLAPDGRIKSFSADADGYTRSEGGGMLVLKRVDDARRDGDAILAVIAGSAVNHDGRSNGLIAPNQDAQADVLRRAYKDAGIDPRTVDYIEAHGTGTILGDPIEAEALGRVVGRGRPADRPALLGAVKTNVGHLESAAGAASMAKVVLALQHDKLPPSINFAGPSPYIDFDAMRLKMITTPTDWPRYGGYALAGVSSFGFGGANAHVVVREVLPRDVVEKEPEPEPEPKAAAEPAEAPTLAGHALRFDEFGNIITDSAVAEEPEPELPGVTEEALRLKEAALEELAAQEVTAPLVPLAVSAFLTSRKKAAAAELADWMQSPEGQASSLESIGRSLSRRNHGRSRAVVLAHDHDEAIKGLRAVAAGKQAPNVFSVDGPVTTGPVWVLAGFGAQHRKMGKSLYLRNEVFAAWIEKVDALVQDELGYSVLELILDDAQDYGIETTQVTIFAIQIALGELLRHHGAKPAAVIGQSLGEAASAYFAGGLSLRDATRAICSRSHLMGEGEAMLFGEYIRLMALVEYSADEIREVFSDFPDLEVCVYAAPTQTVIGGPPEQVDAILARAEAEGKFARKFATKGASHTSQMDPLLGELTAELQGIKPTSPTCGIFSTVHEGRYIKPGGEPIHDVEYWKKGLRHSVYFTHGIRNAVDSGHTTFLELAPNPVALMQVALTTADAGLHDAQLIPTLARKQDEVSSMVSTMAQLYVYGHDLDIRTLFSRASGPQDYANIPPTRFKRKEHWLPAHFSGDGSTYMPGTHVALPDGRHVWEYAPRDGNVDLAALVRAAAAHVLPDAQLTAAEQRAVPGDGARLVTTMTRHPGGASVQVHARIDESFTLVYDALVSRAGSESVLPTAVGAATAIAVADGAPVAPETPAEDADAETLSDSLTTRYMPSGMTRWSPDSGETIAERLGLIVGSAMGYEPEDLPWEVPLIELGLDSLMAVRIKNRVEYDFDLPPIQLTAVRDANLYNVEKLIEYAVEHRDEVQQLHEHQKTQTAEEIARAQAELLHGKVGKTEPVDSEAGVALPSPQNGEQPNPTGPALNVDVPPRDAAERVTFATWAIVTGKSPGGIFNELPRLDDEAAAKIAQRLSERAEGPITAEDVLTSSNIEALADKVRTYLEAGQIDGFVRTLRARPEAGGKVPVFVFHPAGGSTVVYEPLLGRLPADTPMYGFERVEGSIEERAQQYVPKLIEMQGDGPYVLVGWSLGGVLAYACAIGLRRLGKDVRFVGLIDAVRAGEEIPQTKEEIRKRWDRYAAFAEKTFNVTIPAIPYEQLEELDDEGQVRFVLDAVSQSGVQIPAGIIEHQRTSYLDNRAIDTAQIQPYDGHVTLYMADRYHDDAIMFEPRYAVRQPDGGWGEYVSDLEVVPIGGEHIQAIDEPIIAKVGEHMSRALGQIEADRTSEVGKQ

This experiment has as its target Polyketide synthase Pks13 (Mycobacterium tuberculosis (strain ATCC 25618 / H37Rv)) (UniProt I6X8D2). Kind of experiment: Mycobacterium tuberculosis Polyketide synthase 13 Thioesterase (PKS13). The class given is functional. More on the design: scale not given: in the data most compounds retested in dose-response had high values. The following applies: 30 µM.
As to `Cc1ccc(CN2CC[C@H]3O[C@@H](C(=O)N4CCCO4)CC[C@H]32)s1`, the Percent Effect amounted to -20.3%.
The value for `C[C@H]1C[C@@H]2CCN(C(=O)c3cccn3C)C[C@H]2O1` was -23.4%; that for `CN(C)C(=O)c1cn[nH]c1C1(C)CCN(c2ncccn2)CC1` was 72.9%.
Regarding `CC1(C(=O)NCc2cccnc2Oc2ccc(F)c(F)c2)CCCNC1` (stereo not given), the Percent Effect amounted to 63.7%.
To `O=c1[nH]c(NCCCO)nc2c1C1(CCCC1)Cc1ccccc1-2` belongs 55.4%; to `COc1ccccc1N1CCC(CNCc2cccc(OC)c2OC)C1` (stereo not given), -8.68%; to `COCC(=O)N1CC[C@@H]2O[C@H](COCc3ccncc3)CC[C@@H]21`, -12.9%.
`CCc1ccc(CN2CC[C@H]3C[C@H](c4nnc(C)[nH]4)O[C@@H]3C2)o1`: the Percent Effect came out at 32%.
To `CC(C)(NC(=O)c1ccc(-c2ccc(F)cc2)s1)C(N)=O` belongs -17.8%; to `CN1CCCC[C@@H]2[C@H]1[C@@H](c1ccccc1)CCN2C(=O)c1ccccc1`, -32%; to `O=C1CNc2ncnc(N3CCN(Cc4ccccc4F)CC3)c2N1`, 84.6%.
With `CC[C@H]1CN2CC[C@H]1C[C@@H]2CNC(=O)Nc1cccc(C(F)(F)F)c1`, the Percent Effect is -29.8%.
Turning to `CCCOc1ccc(CNc2cncc(-n3cccn3)n2)cc1`, the Percent Effect is 34.6%.
Regarding `Cc1cccc(CN2C[C@@H]3COC[C@]3(CNC(=O)N3CCCC3)C2)n1`, the Percent Effect is -7.01%.
Turning to `CNc1ncc(CN(C)C(=O)c2cccc(-n3cnnc3)c2)cn1`, the Percent Effect is -1.45%.
For `CCn1cc(-c2cc(-c3ccn(C)c3)nc(N)c2C#N)cc1C#N`, the Percent Effect stood at 58.3%.
Turning to `COc1ccc(CN2C[C@@H]3OCC(=O)N(Cc4nccn4C)[C@@H]3C2)cc1`, the Percent Effect was -29.9%.
Regarding `COc1ccc(-c2ccnc3nc(N4CCCC4)[nH]c(=O)c23)cc1OC`, the Percent Effect is -15.2%.
To `CCCOC(=O)N1CCc2cccc(S(=O)(=O)N3CCOCC3)c2C1` belongs -4.05%.
As to `O=S1(=O)C[C@@H]2[C@H](C1)N(Cc1ncc[nH]1)CCN2C/C=C/c1ccccc1`, the Percent Effect was 5.07%.
Take `CN1CCc2c(sc3c2C(=O)NC(/C=C/c2ccccc2)N3)C1` (stereo not given): the Percent Effect was 33.3%.
Regarding `Cc1nnc(N2C[C@@H]3CCCO[C@@H]3[C@H](N(C)C)C2)s1`, the Percent Effect is 26.3%.
Turning to `O=C(c1cnc2c(cnn2C2CCCC2)c1)N1CCN(CCO)CC1`, the Percent Effect amounted to 90.8%.
On to `COCCN1C(=O)C[C@@H]2[C@H]1CCN2C(=O)c1ccc[nH]1`, for which the Percent Effect was -9.69%.
As for `COCc1nc(C(=O)N2CCCC2c2cccc(C)c2)cs1` (stereo not given), the Percent Effect was -1.31%.
To `Cc1ccc(N2CC[C@H]3O[C@H](C(=O)NCc4ccco4)CC[C@H]32)nn1` belongs -3.57%; to `O=C(O)[C@]12CCCN(Cc3ccncc3)[C@@H]1CCN(c1cnccn1)C2`, -7.13%.
Regarding `COc1cccc(CN2CCC3(CCN(c4ncc(F)cn4)CC3)C2)c1`, the Percent Effect is 14.4%.
For `Cc1ccc(-c2ncc(C(=O)NCCNC(=O)C(C)C)s2)c(C)c1`, the Percent Effect was 1.54%.
For `COCCNc1nc2c(c(NCC3CCOC3)n1)CCNCC2` (stereo not given), the Percent Effect turned out to be 89.6%.
Regarding `O=C(Nc1cccnc1)[C@H]1CN(C2CCCC2)C[C@H]2OCC[C@@H]12`, the Percent Effect is -36.1%.
The value for `CC(=O)N1N=C(c2ccco2)OC1C(=O)NCCc1ccc(O)cc1` (stereo not given) was 8.81%; that for `N#Cc1cccc(N2CCC3(CCC(=O)N(CCCO)C3)CC2)n1` was -0.0305%; that for `CCCN1CCN(C(=O)c2ccnc(N)c2)[C@H]2CS(=O)(=O)C[C@H]21` was -5.18%.
Consider `CNC(=O)COc1ccc(CNc2cncc(-n3cccn3)n2)cc1`, for which the Percent Effect was 70.7%.
In the case of `CN1CCCN(c2nccc(-c3c[nH]c4ccc(Br)cc34)n2)CC1`, the Percent Effect was -2.62%.
Consider `COc1cc2nc(NCc3cc(C)on3)nc(N)c2cc1OC`, for which the Percent Effect came to 78.9%.
For the molecule `Cc1cc(CN(C)C(=O)c2ccc(C(F)(F)F)nc2)no1`, the Percent Effect is -4.93%.
The value for `OCC1(CCOc2ccccc2)CCN(c2ccc(Cl)cn2)CC1` was 43.4%; that for `CCCS(=O)(=O)N1C[C@H]2C[C@H](C(=O)N3CCOCC3)[C@@H](C1)O2` was -22.9%.
As for `O=C1CN([C@@H]2CC[C@@H](NS(=O)(=O)c3ccccc3)[C@H]2O)CCN1`, the Percent Effect worked out at 0.207%.
To `CN(C)c1nccc(N2CCO[C@H]3CN(Cc4ccco4)C[C@H]32)n1` belongs -3.24%; to `COCCCN1C(=O)CC[C@H]2CN(Cc3ccc4occc4c3)CC[C@H]21`, -8.86%; to `COc1cccc(CN2CCC3(CCN(c4ncc(C)cn4)CC3)C2)c1`, 66.7%.
`N#Cc1ccc(C(=O)O)nc1/C=C/c1cccc(Cl)c1`: the Percent Effect was 51.4%.
For the molecule `Cn1c(Cn2ncc(N3CCCC3)cc2=O)nc2ccccc21`, the Percent Effect was -18.2%.
Regarding `CCc1ccc(S(=O)(=O)NCC2CCN(c3cnccn3)CC2)s1`, the Percent Effect worked out at 56.2%.
In the case of `Cc1cccc(CN2CC[C@H]3OCC[C@@]3(C(=O)N3CCCO3)C2)n1`, the Percent Effect is 8.33%.
The value for `Cc1noc(C)c1CN1CC[C@@H]2O[C@@H](COCC3CC3)CC[C@@H]21` was -31.2%.
Take `Cc1nc(CO[C@H]2CN(C(=O)c3ccc[nH]3)[C@@H]3COC[C@H]23)cs1`: the Percent Effect worked out at -11.9%.
To `CCOc1c(Cl)cc(/C=C/c2ncc(C(=O)O)s2)cc1OC` belongs 23.8%.
The value for `CC[C@H](C)[C@H](N)C(=O)Nc1nc(-c2cnc(N(C)CCO)nc2)cs1` was 27.2%.
Consider `O=C(c1ccc(-n2cncn2)cc1)N1CCN(c2cnccn2)CC1`, for which the Percent Effect was -11.1%.
Take `Cc1ccc(CN2CC[C@H]3NC(=O)CC[C@@H]32)o1`: the Percent Effect was -15.3%.
To `O=C(Nc1nc2c(s1)CN(S(=O)(=O)C1CC1)CC2)c1c(F)cccc1F` belongs -2.3%; to `CNC(=O)c1cc2c(nc1NCC1CC1)CCN(S(C)(=O)=O)CC2`, 55.9%; to `Cn1cnc(S(=O)(=O)N2CCO[C@H]3[C@H](OCC4CC4)CC[C@@H]32)c1`, -28.3%.
To `Cc1cc(Cn2c(=O)c3c(C(F)(F)F)cc(C)nc3n2C)on1` belongs 3.92%.
Consider `Cc1ccc(C(=O)N2C[C@@H](OCC3CCOCC3)[C@H]3OCCC[C@H]32)o1`, for which the Percent Effect was -4.11%.
Turning to `Cc1cccc(C)c1Oc1ncccc1CNC(=O)C1(C)CCCNC1` (stereo not given), the Percent Effect was -21.7%.
Turning to `CC(C(=O)NCCOc1ccc2c(c1)OCO2)n1cncn1` (stereo not given), the Percent Effect is -36.9%.
For the molecule `Cc1noc(C)c1CN1C[C@H](OCC2CCN(C)CC2)[C@H]2COC[C@H]21`, the Percent Effect is -13.4%.
In the case of `Cc1ccc(N2CC[C@H]3OCC[C@@]3(C(=O)NCC3CC3)C2)nn1`, the Percent Effect was -16.8%.
As for `COc1ccc2nc(C3CC3)cc(C(=O)NCCc3nnc[nH]3)c2c1`, the Percent Effect was -11.9%.
The value for `CNC(=O)c1cc2c(nc1NCC(C)C)CCN(c1ncccn1)CC2` was 16.7%; that for `COC(=O)CNC(=O)c1nc(Cl)sc1C(C)C` was -1.24%.
The value for `O=C(c1ccc(F)cc1)N1C[C@H]2CCC[C@@]2(COCc2ccccn2)C1` was -35.6%; that for `CNC(=O)c1cc2c(nc1NCC(C)C)CCN(c1ccncn1)CC2` was 94.4%.
Turning to `Cn1cc(CN2CCO[C@@H]3CN(C4CCCC4)C[C@@H]3C2)cn1`, the Percent Effect is -3.52%.
The value for `c1cnc(N2CCO[C@H]3CN(CC4CCOC4)C[C@H]32)cn1` (stereo not given in full) was -2.77%.

For the origin of these results see ChEMBL document CHEMBL3988442, “University of Dundee, Small-Polar-MMV Screening Library” (2021).
